Common to all, as to experiment: DAPPL (digital affinity profiling via proximity ligation, sequencing); 10 mM Tris-HCl pH 7.5, 50 mM NaCl, 1 mM DTT, 4% glycerol, room temperature, 30 min; GST-TFs on glutathione beads, 16-mer random dsDNA library, 0.1% formaldehyde crosslink after washing; high values mean tight binding
In one test the target is T1, FEV (Homo sapiens, UniProt Q99581 1-238).
T1 sequence: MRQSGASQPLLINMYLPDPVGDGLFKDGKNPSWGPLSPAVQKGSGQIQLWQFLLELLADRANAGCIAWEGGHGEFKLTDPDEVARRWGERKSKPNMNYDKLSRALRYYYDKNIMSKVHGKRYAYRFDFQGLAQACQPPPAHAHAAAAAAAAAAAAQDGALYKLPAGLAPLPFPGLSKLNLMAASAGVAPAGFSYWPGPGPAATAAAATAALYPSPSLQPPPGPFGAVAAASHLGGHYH
The note with it: protein: recombinant; tags: N-terminal GST; dsDNA, one strand shown. In short, it runs like this: (§1)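 In yeast, human transcription factors were expressed with a GST fusion, then pulled down on glutathione beads and given DNA barcodes. Pooled with a tag-only sample, they were exposed to 200 nmole of a 16-mer random double-stranded DNA library (Tris/NaCl/DTT/glycerol buffer, room temperature, 30 min), washed, crosslinked with 0.1% formaldehyde, proximity-ligated using BsaI/T4 ligase for 1 h at 37 °C, PCR-amplified and read on an Illumina NextSeq500. Each hexamer's frequency of reads for a factor, divided by the matching frequency for the tag-only sample, gives the binding signal.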

The target of the next test is ETV5 (Homo sapiens, UniProt P41161 1-510). The note with it: protein: recombinant; tags: N-terminal GST; dsDNA, one strand shown. In short, it runs like this:
as §1

The target of the next test is HSF1 (Homo sapiens, UniProt Q00613 1-529). The conditions noted are these: protein: recombinant; tags: N-terminal GST; chain copies: 3; dsDNA, one strand shown. In short, it runs like this:
as §1

The target in a further test is T2, SPIC (Homo sapiens, UniProt Q8N5J4 1-248).
T2 sequence: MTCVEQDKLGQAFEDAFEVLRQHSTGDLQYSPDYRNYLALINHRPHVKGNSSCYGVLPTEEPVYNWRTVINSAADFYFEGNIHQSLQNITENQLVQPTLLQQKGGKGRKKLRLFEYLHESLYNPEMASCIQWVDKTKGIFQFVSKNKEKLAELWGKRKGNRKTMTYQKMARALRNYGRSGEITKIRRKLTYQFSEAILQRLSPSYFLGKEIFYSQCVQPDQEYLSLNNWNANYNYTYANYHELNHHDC
The conditions noted are these: protein: recombinant; tags: N-terminal GST; dsDNA, one strand shown. In short, it runs like this: as §1

For a further test, the target named is ELF4 (Homo sapiens, UniProt Q99607 1-663). The note with it: protein: recombinant; tags: N-terminal GST; dsDNA, one strand shown. In a few lines:
as §1

Another test has as its target T3, ELK4 (Homo sapiens, UniProt P28324-2 1-405).
T3 sequence: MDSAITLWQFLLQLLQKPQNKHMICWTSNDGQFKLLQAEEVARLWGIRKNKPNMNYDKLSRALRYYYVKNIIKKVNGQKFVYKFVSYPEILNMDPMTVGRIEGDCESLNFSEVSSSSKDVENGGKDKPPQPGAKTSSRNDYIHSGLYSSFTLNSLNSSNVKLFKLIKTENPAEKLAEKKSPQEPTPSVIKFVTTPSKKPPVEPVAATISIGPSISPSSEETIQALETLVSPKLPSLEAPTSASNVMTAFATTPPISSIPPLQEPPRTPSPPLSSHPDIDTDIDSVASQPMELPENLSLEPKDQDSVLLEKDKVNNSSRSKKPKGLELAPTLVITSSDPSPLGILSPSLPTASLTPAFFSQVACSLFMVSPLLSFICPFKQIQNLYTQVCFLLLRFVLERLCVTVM
The note with it: protein: recombinant; tags: N-terminal GST; dsDNA, one strand shown. In short, it runs like this:
as §1

A further test addresses T4, ETV2 (Homo sapiens, UniProt O00321 1-342).
T4 sequence: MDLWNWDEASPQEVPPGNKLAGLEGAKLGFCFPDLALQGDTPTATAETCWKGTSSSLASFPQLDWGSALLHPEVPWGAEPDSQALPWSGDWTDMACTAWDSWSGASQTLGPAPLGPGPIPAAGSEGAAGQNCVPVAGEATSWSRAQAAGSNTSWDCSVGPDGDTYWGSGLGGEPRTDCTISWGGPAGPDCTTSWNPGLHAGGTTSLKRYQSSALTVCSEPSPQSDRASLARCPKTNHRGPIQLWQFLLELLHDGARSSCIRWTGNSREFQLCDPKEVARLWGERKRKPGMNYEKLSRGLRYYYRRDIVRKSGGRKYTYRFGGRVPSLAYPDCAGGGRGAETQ
The conditions noted are these: protein: recombinant; tags: N-terminal GST; dsDNA, one strand shown. In a few lines: as §1

In the next test the target is T5, ELF3 (Homo sapiens, UniProt P78545 1-371).
T5 sequence: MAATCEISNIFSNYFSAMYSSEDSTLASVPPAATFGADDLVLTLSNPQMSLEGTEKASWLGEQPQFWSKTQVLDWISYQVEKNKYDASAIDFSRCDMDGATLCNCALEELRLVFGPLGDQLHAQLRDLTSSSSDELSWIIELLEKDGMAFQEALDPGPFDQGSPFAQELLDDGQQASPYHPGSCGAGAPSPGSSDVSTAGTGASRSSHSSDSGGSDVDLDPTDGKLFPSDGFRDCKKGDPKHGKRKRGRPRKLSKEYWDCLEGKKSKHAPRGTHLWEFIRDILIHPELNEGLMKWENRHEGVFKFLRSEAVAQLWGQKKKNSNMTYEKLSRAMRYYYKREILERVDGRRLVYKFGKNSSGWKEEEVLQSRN
The conditions noted are these: protein: recombinant; tags: N-terminal GST; dsDNA, one strand shown. In short, it runs like this: as §1

In a further test the target is CRX (Homo sapiens, UniProt O43186 1-299). The conditions noted are these: protein: recombinant; tags: N-terminal GST; dsDNA, one strand shown. In a few lines: as §1
Chain of CRX (O43186 whole entry): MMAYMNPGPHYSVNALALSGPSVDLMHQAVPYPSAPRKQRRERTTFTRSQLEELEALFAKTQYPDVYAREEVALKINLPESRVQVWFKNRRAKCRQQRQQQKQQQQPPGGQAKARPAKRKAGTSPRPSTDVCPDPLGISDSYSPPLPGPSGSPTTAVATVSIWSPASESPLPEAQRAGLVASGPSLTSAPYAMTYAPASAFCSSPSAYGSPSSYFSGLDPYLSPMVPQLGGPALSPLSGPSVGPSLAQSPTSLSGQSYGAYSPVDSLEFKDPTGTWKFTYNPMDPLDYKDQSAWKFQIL
In a further test the target is ETV1 (Homo sapiens, UniProt P50549 1-477). The note with it: protein: recombinant; tags: N-terminal GST; dsDNA, one strand shown. In a few lines:
as §1

Chain of HSF1 (Q00613 whole entry): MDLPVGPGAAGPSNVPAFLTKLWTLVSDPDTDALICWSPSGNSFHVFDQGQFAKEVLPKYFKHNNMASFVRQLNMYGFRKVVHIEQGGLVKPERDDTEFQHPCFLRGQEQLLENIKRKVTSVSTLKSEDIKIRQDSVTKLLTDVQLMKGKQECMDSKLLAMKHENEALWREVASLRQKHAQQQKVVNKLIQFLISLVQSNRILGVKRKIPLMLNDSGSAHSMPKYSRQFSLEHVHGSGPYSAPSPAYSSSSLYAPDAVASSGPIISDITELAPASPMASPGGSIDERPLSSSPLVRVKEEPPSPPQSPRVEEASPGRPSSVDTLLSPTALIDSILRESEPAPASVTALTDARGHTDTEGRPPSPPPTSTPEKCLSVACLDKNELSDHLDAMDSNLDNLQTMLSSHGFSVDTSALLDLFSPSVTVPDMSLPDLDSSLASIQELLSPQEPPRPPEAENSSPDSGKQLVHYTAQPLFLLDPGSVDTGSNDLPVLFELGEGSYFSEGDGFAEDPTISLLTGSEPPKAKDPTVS
Chain of ETV1 (P50549 whole entry): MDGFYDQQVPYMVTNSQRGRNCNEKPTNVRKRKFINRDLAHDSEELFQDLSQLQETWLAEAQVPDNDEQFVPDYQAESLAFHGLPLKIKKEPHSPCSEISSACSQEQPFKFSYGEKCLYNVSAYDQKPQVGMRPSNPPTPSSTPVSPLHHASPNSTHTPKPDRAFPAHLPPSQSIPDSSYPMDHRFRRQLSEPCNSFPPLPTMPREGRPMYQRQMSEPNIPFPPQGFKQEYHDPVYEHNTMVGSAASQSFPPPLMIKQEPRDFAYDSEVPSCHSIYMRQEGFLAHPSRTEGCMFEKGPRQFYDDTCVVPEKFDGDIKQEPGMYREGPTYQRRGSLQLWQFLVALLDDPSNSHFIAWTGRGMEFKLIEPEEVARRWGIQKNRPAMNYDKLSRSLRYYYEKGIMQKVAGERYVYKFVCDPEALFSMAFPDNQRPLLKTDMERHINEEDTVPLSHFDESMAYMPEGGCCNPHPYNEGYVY
Chain of ETV5 (P41161 whole entry): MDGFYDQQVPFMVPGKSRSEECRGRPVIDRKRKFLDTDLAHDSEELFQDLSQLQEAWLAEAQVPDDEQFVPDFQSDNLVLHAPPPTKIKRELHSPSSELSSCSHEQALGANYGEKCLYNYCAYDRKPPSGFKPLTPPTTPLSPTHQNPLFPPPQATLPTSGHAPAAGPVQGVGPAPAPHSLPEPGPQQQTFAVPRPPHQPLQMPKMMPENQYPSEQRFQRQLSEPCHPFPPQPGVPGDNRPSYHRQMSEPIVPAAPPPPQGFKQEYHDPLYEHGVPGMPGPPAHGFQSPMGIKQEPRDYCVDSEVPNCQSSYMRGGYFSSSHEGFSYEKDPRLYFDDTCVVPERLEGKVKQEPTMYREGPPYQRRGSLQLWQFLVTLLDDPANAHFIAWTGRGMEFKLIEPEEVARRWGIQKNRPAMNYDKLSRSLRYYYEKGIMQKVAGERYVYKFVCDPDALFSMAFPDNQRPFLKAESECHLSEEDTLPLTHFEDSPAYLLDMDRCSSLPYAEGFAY
Chain of ELF4 (Q99607 whole entry): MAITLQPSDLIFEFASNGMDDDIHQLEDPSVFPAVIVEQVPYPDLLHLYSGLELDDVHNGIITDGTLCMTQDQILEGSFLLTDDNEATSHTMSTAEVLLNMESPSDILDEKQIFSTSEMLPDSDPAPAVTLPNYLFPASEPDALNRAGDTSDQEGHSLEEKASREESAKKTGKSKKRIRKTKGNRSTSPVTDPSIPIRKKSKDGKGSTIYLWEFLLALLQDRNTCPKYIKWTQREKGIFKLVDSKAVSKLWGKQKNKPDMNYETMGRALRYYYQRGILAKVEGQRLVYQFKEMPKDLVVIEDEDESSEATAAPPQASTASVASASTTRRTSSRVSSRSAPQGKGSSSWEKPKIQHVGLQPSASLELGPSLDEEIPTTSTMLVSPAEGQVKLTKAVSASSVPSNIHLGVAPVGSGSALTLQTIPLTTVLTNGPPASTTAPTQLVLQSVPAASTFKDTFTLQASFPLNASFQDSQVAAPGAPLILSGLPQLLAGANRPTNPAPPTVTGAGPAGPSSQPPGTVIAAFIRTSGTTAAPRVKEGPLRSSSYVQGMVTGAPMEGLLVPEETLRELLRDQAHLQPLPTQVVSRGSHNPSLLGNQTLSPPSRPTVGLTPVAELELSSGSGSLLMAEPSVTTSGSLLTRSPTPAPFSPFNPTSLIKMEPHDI

Regarding GTCTTA, the binding signal with FEV is 1.07 fold enrichment (6-mer frequency, TF over GST control); with ETV5 it was 1.14 fold enrichment (6-mer frequency, TF over GST control); with HSF1 it was 1.35 fold enrichment (6-mer frequency, TF over GST control); with SPIC, 1.07 fold enrichment (6-mer frequency, TF over GST control); with ELF4, 1.08 fold enrichment (6-mer frequency, TF over GST control); in the test with ELK4, 1.04 fold enrichment (6-mer frequency, TF over GST control). Also, the binding signal with ETV2 is 1.14 fold enrichment (6-mer frequency, TF over GST control); in the test with ELF3 it was 1.16 fold enrichment (6-mer frequency, TF over GST control); with CRX it was 1.94 fold enrichment (6-mer frequency, TF over GST control); with ETV1, 1.15 fold enrichment (6-mer frequency, TF over GST control).

These data come from PMC7862700, “An all-to-all approach to the identification of sequence-specific readers for epigenetic DNA modifications on cytosine”.
